Source: PubChem BioAssay (National Center for Advancing Translational Sciences (NCATS))
DT40 TDP1 no CPT = qHTS for Inhibitors of human tyrosyl-DNA phosphodiesterase 1 (TDP1): qHTS in cells in absence of CPT | DT40 Tdp1-/- hTDP1 cells, no CPT, ATP luminescence, 48 h | Potency, µM (top dose mostly 46.2 µM), most hits filed as inhibitors | 420,000 tested, 15% active | AID 686978, 2013; further: nearly all actives have a fitted effect of over 55% in size
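Cells were dispensed at 400 per well, compounds added by pin tool, plates incubated ≥48 hr at 37 °C, then CellTiter-Glo added for 30 min at room temperature before luminescence reading. Line: DT40 Tdp1-/- complemented with hTDP1; camptothecin omitted.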
TDP1 cell CPT = growth inhibition of DT40 Tdp1-/-;hTDP1 cells with camptothecin (screen for TDP1 inhibitors); chicken DT40 Tdp1-/-;hTDP1 cells + 20 nM CPT, ATP luminescence, 48 h; 420,000 tested, 12% active; AID 686979; Potency, µM (top dose mostly 46.2 µM), hits mostly inhibitors; further: nearly all actives have a fitted effect of over 55% in size
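Chicken DT40 Tdp1-/- cells stably complemented with human TDP1 were seeded at 400 cells/well in medium containing 20 nM camptothecin, exposed to pin-transferred compounds, and grown at 37 °C for at least 48 hr. Viability was read as ATP luminescence.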
HT1080-NT tox = kills 2HG-producing HT-1080-NT fibrosarcoma cells | HT-1080-NT fibrosarcoma viability, CellTiter-Glo ATP luminescence, 48 h | 360,000 tested, 1.6% active | Potency, µM (highest dose often 46.1 µM), hits mostly cytotoxic;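 further: NT is the 2HG producing partner of a matched IDH1 knockdown line; nearly all actives have a fitted effect of over 55% in size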
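750 cells/well, RPMI + 5% FBS; 2 h settle, compound pin-transfer, 48 h at 37 degrees C. CellTiter-Glo 10 min RT, luminescence. Normalized to DMSO and media-only wells.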
IL-1B inflam inh = inhibitors of inflammasome signaling (IL-1 beta secretion); THP-1 LPS/ATP IL-1B secretion, AlphaLISA, 16 h; stronger effect = lower value; activity change, % at 57.5 µM; 360,000 tested, 4.7% active; in the data active means activity change below about -50%; inconclusive means mostly about -30% to -49%
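Secreted IL-1B measured by AlphaLISA bead assay after 16 h compound exposure of THP-1 cells; compounds (final up to 57.5 uM) added 1 h before LPS (250 ng/mL) and ATP (1.25 mM) stimulation; lower signal means less secretion.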
HT1080 IDH1KD tx = HT-1080 IDH1 knockdown cell toxicity (counter line) | HT-1080 IDH1 knockdown viability, ATP luminescence, 48 h | Potency, µM (series often up to 46.1 µM), hits mostly cytotoxic | 360,000 tested, 2% active | AID 686971
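HT-1080-IDH1KD cells (IDH1 knocked down), 750/well in RPMI with 5% FBS, treated with compound 48 h at 37 degrees C. Viability by CellTiter-Glo luminescence, normalised to DMSO and no-cell wells; concentration-response curves classed.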
Numbers stand for hits; n = inactive; u = inconclusive; x = no result shown; [ ] = dose if it differs, or a comment. This is a sample that favours compounds with a hit; in the whole collection about 19% have one here. Unless noted, the call rests on the fitted dose curve; in most records, active means well fitted curve in the direction sought with a large enough effect; inconclusive means small, poorly fitted or top-dose-only effect, or another doubt; inactive means no such curve, though single readings can be large; an effect the other way counts as inactive or inconclusive.

SMILES	DT40 TDP1 no CPT	TDP1 cell CPT	HT1080-NT tox	IL-1B inflam inh	HT1080 IDH1KD tx
O=C(CSc1ccc2nnc(-c3ccc(Cl)cc3)n2n1)N1CCCc2ccccc21	23µM	n	n	n	n
CCOC(=O)C1=CC[C@@H](c2ccccc2C(F)(F)F)N(S(=O)(=O)c2ccc(C)cc2)[C@H]1c1ccc(C#N)cc1	13µM	15µM	n	n	n
CCc1cccc(NS(=O)(=O)c2c(C)nc3sc(CC)nn3c2=O)c1	20.6µM	u	n	n	n
COC(=O)C1=C(C)N(Cc2ccccc2)C(=S)N[C@H]1c1ccc(Br)cc1	n	u	n	n	n
COC(=O)C1C(=O)c2c([nH]c(C(=O)OC3CCCC3C)c2C)CC1C (stereo unspecified)	13µM	16µM	n	n	n
Cc1ccc(Cn2ccnc2SCC(=O)NCc2ccc(F)cc2)cc1	n	u	x	x	x
CCOc1ccccc1CNC(=O)c1ccc2c(c1)N(Cc1ccc(C)cc1)CCS2	9.2µM	18µM	x	x	x
Cc1ccccc1NC(=O)c1ccccc1N(C)S(=O)(=O)c1ccccc1	u	n	n	n	n
CSCCC(NC(=O)c1ccco1)C(=O)OCc1cc([N+](=O)[O-])cc2c1OCOC2 (stereo unspecified)	n	n	n	n	n
COC(=O)c1cc(S(=O)(=O)N2CCN(c3ccccc3)CC2)c[nH]1	u	n	n	n	n
CC1=C(C(=O)N2CCCC(C(=O)c3cccc4ccccc34)C2)OCCO1 (stereo unspecified)	16.4µM	u	n	u	n
COc1ccc(CCc2ccc3cc(OC)ccc3n2)cc1	u	u	n	-55	n
COc1ccc(C(NC(=O)C2CCN(Cc3ccc(Oc4ccccc4)cc3)CC2)c2ccccc2C)cn1 (stereo unspecified)	18.4µM	20.6µM	16.4µM	u	u
COc1ccc(CC(=O)NCc2nc3cccnc3n2Cc2ccccc2)cc1	u	n	x	x	x
CC(C)c1ccc(NC(=O)c2cc(S(=O)(=O)NCC3COc4ccccc4O3)ccc2F)cc1 (stereo unspecified)	18µM	23µM	u	-69	u
CCOc1ccc(/C=C/C(=O)NCc2ccccc2)cc1	u	n	n	n	n
CCc1ccc(NC(=O)Cn2c(=O)n(Cc3ccc(C)cc3)c(=O)c3cccnc32)cc1	n	u	x	x	x
Cc1ccc(NC(=O)Cc2coc3c(C)c(C)ccc23)cc1Cl	n	n	x	x	x
Cc1ccc(S(=O)(=O)N(C)Cc2ccccc2)cc1C(=O)N1CCCCC1	u	14.6µM	n	n	n
Cc1csc(/C(=N\O)c2csc(C)n2)n1	u	n	u	n	16µM
Cc1ccc(S(=O)(=O)CC(O)COc2ccc(F)cc2Cl)c(C)c1 (stereo unspecified)	n	n	n	-145	n
CC(C)OC(=O)CC(=O)CSc1nc2c(cc1C#N)CCCC2	n	n	n	n	n
CCC[C@@H]1C[C@@H](C(=O)N[C@@H]([C@H]2O[C@H](SC)[C@H](O)[C@@H](O)[C@H]2O)[C@H](C)Cl)N(C)C1	n	n	x	x	x
COc1ccc(CN2CC[C@H]3C=CC[C@@H](C(=O)NCc4cccnc4)[C@H]3C2=O)cc1OC	n	n	x	x	x
O=C1C(c2c(O)[nH]c3ccccc23)=Nc2ccccc21	n	n	n	n	n
SMILES	DT40 TDP1 no CPT	TDP1 cell CPT	HT1080-NT tox	IL-1B inflam inh	HT1080 IDH1KD tx
Cc1ccc2c(c1)cc(C(=O)NCc1ccccc1C)n2C	n	n	x	x	x
CCCCNC(=S)NNC(=O)c1ccco1	n	n	n	n	n
Cc1ccc(CSc2nc3cccnc3n2Cc2ccc(C(=O)NCCc3ccccc3)cc2)cc1	n	n	x	x	x
COc1cccc(C(C)(O)c2nc(-c3ccc(Cl)cc3)cs2)c1 (stereo unspecified)	u	u	u	n	u
O=C(Nc1ccc(S(=O)(=O)N2CCCCC2c2cccnc2)cc1)c1ccc(Br)cc1 (stereo unspecified)	9.2µM	16µM	x	x	x
COc1ccc(NC(=O)N(C)C[C@H]2Oc3ccc(NS(=O)(=O)c4cccs4)cc3C(=O)N([C@@H](C)CO)C[C@@H]2C)cc1	n	u	n	n	n
Cc1ccc([C@H]2C[C@@H](n3cc(C4CC4)nn3)[C@H](O)CN2CC2CCCCC2)cc1	u	u	n	n	n
O=C(C[N+]12CCCc3cccc(c31)CCC2)c1ccc2ccc3cccc4ccc1c2c34	5µM	6.3µM	x	x	x
CCC(=O)N1CCc2cc(Br)cc(S(=O)(=O)N3CCCC(C(=O)Nc4cccc(F)c4)C3)c21 (stereo unspecified)	18µM	23µM	x	x	x
CCN(CCC#N)c1ccc(/C=C/c2ccnc3ccccc23)cc1	20µM	u	x	x	x
COc1ccc(COC(=O)c2cccc(S(=O)(=O)N3CCCC3)c2)cc1F	n	n	n	n	n
Cc1c(C(=O)N2CCN(c3ccc(F)cc3)CC2)sc2ncnc(N3CCN(c4ccccn4)CC3)c12	15µM	18µM	x	-84	x
CCCCCCn1c(CN2CCN(CCO)CC2)nc2c1c(=O)n(C)c(=O)n2C	n	n	n	n	n
FC(F)(F)C(F)(F)c1nnc2ccc(-n3ccnc3)nn12	n	n	n	n	n
CS(=O)(=O)N(CC(=O)N1CCN(c2ccccc2F)CC1)c1cc(C(F)(F)F)ccc1Cl	16µM	u	n	n	n
COc1cc(SC)ccc1C(=O)N1CCN(c2ccc(O)cc2)CC1	9.2µM	u	n	n	n
CCc1ccc(NC(=O)Cn2c(=O)n(-c3ccc(OC)cc3)c(=O)c3ccc(C(=O)NCc4ccc(C)cc4)cc32)cc1	7.31µM	10.3µM	x	x	x
Cc1cn2c(=O)c(S(=O)(=O)Nc3ccc(F)cc3F)c(C)nc2s1	u	n	x	x	x
CC1CC(C)CN(S(=O)(=O)N2CCCC(C(=O)NC3CCCCC3C)C2)C1 (stereo unspecified)	n	u	n	n	n
CCC1CN(C(=O)N2CCC(C(=O)Nc3ccccc3OC)CC2)c2ccccc2O1 (stereo unspecified)	u	18µM	n	n	n
C(#Cc1ccc(C#CCN2CCCC2)cc1)CN1CCCC1	21µM	u	n	n	n
COc1cc(C(=O)N2CCCC(C)(C(=O)NS(=O)(=O)C3CC3)C2)cc(OC)c1OC (stereo unspecified)	0.92µM	1.6µM	n	n	n
CCOC(=O)c1ccc(NC(=O)C(=O)NCC2(c3ccc(OC)cc3)CCOCC2)cc1	15µM	u	n	n	n
Cc1ccc(Cl)cc1N1CCN(C(=O)c2cc3c(=O)n(C)c4ccccc4c3n2C)CC1	16µM	18µM	n	n	n
CCCNC(=O)COC(=O)c1ccccc1C(=O)c1ccc(Cl)c([N+](=O)[O-])c1	10µM	u	9.2µM	-103	5.2µM
